POLH inh = inhibitors of human DNA polymerase eta. Potency, µM (titrated, usually from 114 µM), hits mostly inhibitors. 390,000 compounds, 1.2% hits. recombinant Pol eta, fluorescent DNA replication assay
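Pol eta (10 nM) was preincubated with compounds for 15 min at room temperature, after which fluorescent replication substrate (50 nM final) was added to start the reaction. Fluorescence was read kinetically at 0 and 10 min.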
Pol iota inh = inhibitors of human DNA polymerase iota; Pol iota fluorescent replication assay, 10 min; Q9UNA4; Potency, µM (top dose mostly 115 µM), usual class: inhibitors; 390,000 compounds, 1% hits; AID 588590
Target sequence (Q9UNA4 whole entry, looked up): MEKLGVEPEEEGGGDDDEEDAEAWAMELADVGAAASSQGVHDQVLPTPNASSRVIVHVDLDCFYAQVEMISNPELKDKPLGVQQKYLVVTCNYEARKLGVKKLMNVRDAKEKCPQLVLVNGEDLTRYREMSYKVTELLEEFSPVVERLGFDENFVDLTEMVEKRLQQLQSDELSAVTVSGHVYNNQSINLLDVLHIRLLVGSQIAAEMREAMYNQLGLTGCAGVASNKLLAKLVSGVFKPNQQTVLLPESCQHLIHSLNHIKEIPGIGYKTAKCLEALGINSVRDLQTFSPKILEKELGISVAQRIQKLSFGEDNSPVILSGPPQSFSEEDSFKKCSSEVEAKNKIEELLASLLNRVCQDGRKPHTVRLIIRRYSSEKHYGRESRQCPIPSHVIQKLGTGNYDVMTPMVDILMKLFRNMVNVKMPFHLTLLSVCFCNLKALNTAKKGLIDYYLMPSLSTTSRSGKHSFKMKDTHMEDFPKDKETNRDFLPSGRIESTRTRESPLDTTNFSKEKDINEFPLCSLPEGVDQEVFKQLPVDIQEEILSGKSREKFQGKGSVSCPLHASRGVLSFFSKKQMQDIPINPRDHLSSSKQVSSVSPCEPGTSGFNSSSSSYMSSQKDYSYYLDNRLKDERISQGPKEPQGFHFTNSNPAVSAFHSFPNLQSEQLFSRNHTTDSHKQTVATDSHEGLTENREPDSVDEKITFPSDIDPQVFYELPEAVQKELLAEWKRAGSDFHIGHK
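Pol iota at 10 nM preincubated 15 min with compounds at room temperature; reaction started with fluorescent substrate, 50 nM final. Fluorescence read kinetically at 0 and 10 min; buffer-only wells as negative control.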
POLB inh = blocks human DNA polymerase beta activity | P06746 | Pol beta primer extension/strand displacement, fluorescence kinetic | Potency, µM (titrated, usually from 114 µM), hits mostly inhibitors | 340,000 compounds, 1.3% hits | AID 485314
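Values derive from four-parameter Hill fits of normalized kinetic data: reads at 0 and 10 min following addition of 50 nM substrate to 10 nM Pol beta preincubated 15 min with compound.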
Pol kappa inh = blocks human DNA polymerase kappa activity; 400,000 compounds, 0.53% hits; Potency, µM (highest dose often 107 µM), usual class: inhibitors; purified Pol kappa, fluorescent DNA synthesis assay, 10 min
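Pol kappa 10 nM + cpd, 15 min RT; start w/ substrate 50 nM final; fluorescence kinetic read, 0 and 10 min. Neg ctrl: buffer, no enzyme.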
TDP1 block = TDP1 (human) enzyme inhibition. Q9NUW8. recombinant TDP1, AlphaScreen DNA substrate cleavage. Potency, µM (series often up to 130 µM), hits mostly inhibitors. 350,000 compounds, 0.28% hits. AID 485290; note: nearly all actives have a fitted effect of over 40% in size
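E. coli-derived human Tdp1, 1 nM final. Cpd preinc 15 min RT; substrate 15 nM final, 5 min RT; AS bead mix 10 ug/ml final, 10 min RT. Signal loss = tyrosine-FITC cleavage. No-enzyme wells = max signal.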
Hits are given with their value; – = inactive; ? = inconclusive; · = no result given; ! = repeats disagree; [ ] = another dose, or the depositor's remark. The list is not random: actives were taken first. Their share in the collection is about 2.4%. Calls come from the whole dose curve; as a rule, active = well fitted curve in the direction sought with a large enough effect; inconclusive = small, poorly fitted or top-dose-only effect, or another doubt; inactive = no such curve, though single readings can be large; an effect the other way counts as inactive or inconclusive.

SMILES | POLH inh | Pol iota inh | POLB inh | Pol kappa inh | TDP1 block
Cc1noc(C)c1S(=O)(=O)N1CCc2nc(-c3ccccc3)c3c(c2C1)CO[C@@H](C)C3 | · | · | · | · | –[12.3 µM]
COc1cccc(/C=N/NC(=O)c2cc(-c3ccccn3)nc3ccccc23)c1O | – | – | · | – | –
CCOc1cccc(C(=O)Nc2nc3c(s2)CC(C(C)(C)C)CC3)c1 (centres undefined) | – | – | – | – | –
O=C(O)c1cccc(S(=O)(=O)Nc2cccc(S(=O)(=O)N3CCCCCC3)c2)c1 | – | 89.1µM | – | – | –
Cc1cc(C)cc(OCC(=O)NCc2nc(-c3ccccc3)no2)c1 | – | 89µM | – | – | –
O=C1/C(=C/c2ccccc2Cl)SC(=S)N1CCC(=O)N1CCCCC1CCO (centres undefined) | – | 25.1µM | – | ? | –
Cc1ccc(NS(=O)(=O)c2cc3c(cc2C)NC(=O)CO3)cc1C | · | · | · | · | –
O=C(OCc1nnc(-c2ccccc2)o1)c1cccc(S(=O)(=O)N2CCOCC2)c1 | – | – | · | 89µM | –
O=C(NO)c1ccccc1O | – | – | – | – | –
COc1ccc(/C=C2\COc3ccccc3C2=O)cc1OC | ? | 25µM | – | – | –
O=C1CCCc2cc(S(=O)(=O)N3CCCC(C(=O)Nc4ccc(F)c(Cl)c4)C3)ccc2N1 (centres undefined) | – | – | – | – | –
OCC1OC([S-])[C@H](O)C(O)C1O.[Au+] (some centres undefined) | · | · | · | 5.01µM | ?
CC(=O)n1cc(C=O)c2ccccc21 | · | – | · | – | ·
Cc1cc(Cl)cc(Cl)c1OCC(=O)NCc1ccco1 | 20µM | ? | 39.8µM | – | –
Cc1cc(C(=O)OCC(=O)N2CC(C)OC(C)C2)c2ccccc2n1 (centres undefined) | – | – | · | – | –
OC(C[n+]1cccc(Br)c1)c1ccccc1 (centres undefined) | · | – | · | – | ·
Cc1ccc(NC(=O)CN2CCSc3ccc(S(=O)(=O)N4CCCC4)cc32)cc1C | – | – | – | – | –
Cc1ccc(-c2nc(=Nc3c(C)cc(C)cc3C)sn2-c2ccccc2)cc1 | · | – | · | – | –
O=[N+]([O-])c1c(Nc2ccc(O)cc2)cc(N2CCOCC2)c2nonc12 | – | – | – | – | –
CCc1ccc(CNCCNC(=O)c2ccco2)cc1 | – | ? | · | – | ·
CC[C@H](C)N | · | · | · | – | –
Cc1ccc(C(=O)OCc2cc(=O)n3nc(-c4cccs4)sc3n2)cc1 | 89.1µM | ? | 17.8µM | ? | –
O=C(CNC(=O)c1ccccc1)OC(C(=O)Nc1ccc2c(c1)OCO2)c1ccccc1 (centres undefined) | · | · | · | · | –
Cc1ccccc1Cn1cc(CCC(=O)NCc2cccc(Br)c2)c2ccccc21 | – | – | – | – | –
N#Cc1c(SCC(=O)Nc2ccccc2C(F)(F)F)sc2c(O)cc(=O)[nH]c12 | ? | 31.6µM | – | ? | –
SMILES | POLH inh | Pol iota inh | POLB inh | Pol kappa inh | TDP1 block
COc1ccc2nc3c(cc2c1)Cn1c-3nc2ccccc2c1=O | · | ? | · | – | –
CCOc1cc(CNc2ccc(O)cc2)ccc1OCc1ccc(Cl)cc1Cl | 18µM | 8.9µM | ? | – | –
O=C1/C(=C/c2cccs2)Cc2ccccc21 | – | – | – | – | –
COc1ccc(C(=O)N/N=C/c2ccc(OC)c(COc3ccccc3)c2)cc1 | – | – | – | – | –
NC(=O)CC(NC(=O)Cc1cccc2ccccc12)c1ccc(NC2CCN(Cc3ccccc3)CC2)c([N+](=O)[O-])c1 (centres undefined) | – | – | 50µM | – | ·
COc1ccc(-c2c[n+]3c4n2CCCCC4=C(c2ccccc2)C3)cc1 | – | – | 11.2µM | – | –
N#C/C(=C\c1ccc(O)c(O)c1)C(=O)N1CCc2ccccc21 | 40µM | ? | · | – | ·
COc1ccc(-n2c(C)cc(/C=C3\SC(=S)NC3=O)c2C)cc1 | ? | – | – | – | –
COc1ccc(OCCCCc2c(C)n[nH]c2C)cc1 | – | 79µM | · | – | ·
CCOC(=O)c1nn(-c2ccc(OCC)cc2)c(C)c1C(C)=O | 89µM | – | – | – | –
N#C/C(=C/c1cn(Cc2ccc(F)cc2)c2ccccc12)C(=O)Nc1cccc(Cl)c1 | – | 56µM | – | ? | –[12.3 µM]
CCSC(=O)N1CCN(/[N+]([O-])=N/Oc2ccc([N+](=O)[O-])cc2[N+](=O)[O-])CC1 | · | ? | · | – | ·
Cc1ccc(C2(COC(=O)C(C)C)CO2)c(OC(=O)C(C)C)c1 (centres undefined) | – | – | – | – | ·
O=C(OCC#CCSc1nnc(-c2ccc3ccccc3c2)o1)c1cccs1 | · | · | · | · | –
CCN(CCCNC(=O)c1cc2cc3ccc(OC)cc3nc2s1)c1cccc(C)c1 | ? | 79.4µM | 3.98µM | ? | –[12.3 µM]
Nc1nc(N)nc(-c2cc(C(F)(F)F)ccc2Cl)n1 | – | – | · | – | –
CC(C)C[C@H](NC(=O)[C@H](Cc1ccccc1)NC(=O)[C@H](Cc1ccccc1)NC(=O)[C@@H](N)CO)C(=O)N[C@@H](CCCN=C(N)N)C(=O)N[C@@H](CC(N)=O)C(=O)O | · | · | · | – | –
Cc1cc(Cl)ccc1NNC(N)=S | – | 14.1µM | – | – | –
CCC(Cn1nnc2ccccc2c1=O)NC(=O)Nc1ccccc1OC (centres undefined) | – | ? | – | – | –
Cc1ccc(S(=O)(=O)N2CCCCC2)cc1C(=O)Nc1ncn[nH]1 | · | · | 25µM | · | 50µM
COc1ccc(-n2c(SCc3ccccc3F)nc3c([nH]c4ccccc43)c2=O)cc1 | – | – | – | – | –
COc1cccc(NS(=O)(=O)c2ccc3[nH]cc(C(=O)NCCc4ccc(C)cc4)c(=O)c3c2)c1 | ? | ? | ? | – | ·
Oc1cccc(Nc2ccccc2)c1 | – | – | · | – | –
O=C(O)c1cc2cc(S(=O)(=O)O)ccc2cc1O | – | – | · | – | ·
CC/C(=C/c1ccccc1OC)c1cc(-c2ccccc2)cc2oc3ccccc3c12 | · | – | · | – | ·
SMILES | POLH inh | Pol iota inh | POLB inh | Pol kappa inh | TDP1 block
Cc1c(C(=O)N(Cc2ccc(N(C)C)cc2)Cc2ccco2)oc2cc(Br)ccc12 | · | – | – | – | –
O=C(CSc1nc(NS(=O)(=O)c2ccccc2)cc(=O)[nH]1)Nc1ccc(F)cc1 | ? | 18µM | 25µM | 50µM | 28µM
COc1cc([N+](=O)[O-])ccc1-c1ccc(/C=N/NC(=O)OC(C)(C)C)o1 | – | – | – | – | –
O=S(=O)(c1ccc2c(c1)CCCC2)N1CCN(c2nc(-c3ccccc3)nc3ccccc23)CC1 | · | – | · | – | –
O=C(O)CN1C(=O)/C(=C\c2ccccc2OCc2ccc(Cl)cc2Cl)SC1=S | 44.7µM | ? | 20µM | – | –
CCn1c(SCC(=O)N/N=C/C=C\c2ccco2)nc2ccccc21 | ? | ? | 17.8µM | – | –
O=C(CSc1ccc(-c2ccco2)nn1)c1ccc(F)cc1 | ? | 14.1µM | ? | 31.6µM | –
CCC(C(=O)OCC(=O)c1ccc(OC)cc1OC)c1ccccc1 (centres undefined) | 31.6µM | ? | · | – | ?
O=C(OCc1cc(=O)n2nc(-c3cccs3)sc2n1)c1ccccc1Cl | ? | ? | 35.5µM | ? | –
COC(=O)COc1ccc2c(c1)O/C(=C\c1ccco1)C2=O | ? | ? | 31.6µM | – | ·
Cc1ccc(-n2c(SCC(=O)NCc3ccco3)nnc2-c2cccnc2)cc1 | – | – | – | – | –
C/C(=N/NC(=O)C(O)(c1ccccc1)c1ccccc1)c1ccc([N+](=O)[O-])o1 | 79.4µM | ? | 12.6µM | – | –
COc1cccc2cc(C(=O)NCCc3c(C)[nH]c4ccc(F)cc34)c(=O)oc12 | – | ? | – | – | –
